# Test results as given in paper PMC7862700, “An all-to-all approach to the identification of sequence-specific readers for epigenetic DNA modifications on cytosine”.
# Assays:
# Experiment in all cases: DAPPL (digital affinity profiling via proximity ligation, sequencing); 10 mM Tris-HCl pH 7.5, 50 mM NaCl, 1 mM DTT, 4% glycerol, room temperature, 30 min; GST-TFs on glutathione beads, 16-mer random dsDNA library, 0.1% formaldehyde crosslink after washing; high values mean tight binding
# FLI1 = biological target: T1, FLI1 (Homo sapiens, UniProt Q01543 1-452); settings: protein: recombinant; tags: N-terminal GST; dsDNA, one strand shown
# T1 sequence: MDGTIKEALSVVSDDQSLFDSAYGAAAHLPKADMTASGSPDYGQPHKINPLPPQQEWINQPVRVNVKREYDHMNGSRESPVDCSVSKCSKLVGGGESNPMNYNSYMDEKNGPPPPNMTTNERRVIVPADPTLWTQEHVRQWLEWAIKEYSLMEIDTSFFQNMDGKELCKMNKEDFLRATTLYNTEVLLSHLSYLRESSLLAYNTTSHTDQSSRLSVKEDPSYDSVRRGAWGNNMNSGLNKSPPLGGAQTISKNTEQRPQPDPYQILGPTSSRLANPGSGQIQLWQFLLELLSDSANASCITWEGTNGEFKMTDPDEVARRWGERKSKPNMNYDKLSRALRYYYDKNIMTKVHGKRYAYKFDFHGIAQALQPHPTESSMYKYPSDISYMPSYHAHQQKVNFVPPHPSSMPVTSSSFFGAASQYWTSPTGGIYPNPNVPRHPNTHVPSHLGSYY
# Method in brief: (§1)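 Human transcription factors were made in yeast as GST fusions, captured on glutathione beads and barcoded with DNA. With a tag-only sample included, the pool was incubated with 200 nmole of a random double-stranded 16-mer DNA library in Tris/NaCl/DTT/glycerol buffer at room temperature for 30 min, then crosslinked with 0.1% formaldehyde after washing, ligated by proximity, amplified and sequenced. For binding signal, each hexamer's read frequency for a factor is divided by its frequency for the tag-only sample.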
# ELK1 = biological target: T2, ELK1 (Homo sapiens, UniProt P19419 1-428); settings: protein: recombinant; tags: N-terminal GST; dsDNA, one strand shown
# T2 sequence: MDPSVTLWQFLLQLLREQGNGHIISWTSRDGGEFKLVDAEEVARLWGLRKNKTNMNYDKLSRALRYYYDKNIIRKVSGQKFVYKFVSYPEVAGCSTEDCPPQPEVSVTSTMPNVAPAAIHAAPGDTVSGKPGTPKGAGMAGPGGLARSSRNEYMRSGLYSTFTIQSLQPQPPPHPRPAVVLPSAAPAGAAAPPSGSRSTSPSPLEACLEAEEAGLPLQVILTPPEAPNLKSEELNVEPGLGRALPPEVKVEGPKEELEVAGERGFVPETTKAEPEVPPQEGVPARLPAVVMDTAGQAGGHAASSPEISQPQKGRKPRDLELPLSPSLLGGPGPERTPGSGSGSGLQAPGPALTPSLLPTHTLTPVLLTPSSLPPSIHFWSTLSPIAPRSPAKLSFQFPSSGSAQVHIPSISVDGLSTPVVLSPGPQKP
# Method in brief: as §1
# GABPA = biological target: T3, GABPA (Homo sapiens, UniProt Q06546 1-454); settings: protein: recombinant; tags: N-terminal GST; dsDNA, one strand shown
# T3 sequence: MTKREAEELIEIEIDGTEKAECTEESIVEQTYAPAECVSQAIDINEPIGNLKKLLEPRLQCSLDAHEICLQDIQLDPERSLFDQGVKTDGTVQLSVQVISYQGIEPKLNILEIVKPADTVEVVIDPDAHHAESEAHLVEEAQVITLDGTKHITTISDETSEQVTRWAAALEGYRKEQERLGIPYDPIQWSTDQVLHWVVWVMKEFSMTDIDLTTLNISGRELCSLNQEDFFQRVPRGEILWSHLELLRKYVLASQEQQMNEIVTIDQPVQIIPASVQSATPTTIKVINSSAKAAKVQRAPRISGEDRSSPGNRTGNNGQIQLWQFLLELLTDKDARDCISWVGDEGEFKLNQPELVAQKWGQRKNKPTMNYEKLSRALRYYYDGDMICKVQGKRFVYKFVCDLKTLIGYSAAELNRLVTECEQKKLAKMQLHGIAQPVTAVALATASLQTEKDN
# Method in brief: as §1
# ERG = biological target: T4, ERG (Homo sapiens, UniProt P11308 1-479); settings: protein: recombinant; tags: N-terminal GST; dsDNA, one strand shown
# T4 sequence: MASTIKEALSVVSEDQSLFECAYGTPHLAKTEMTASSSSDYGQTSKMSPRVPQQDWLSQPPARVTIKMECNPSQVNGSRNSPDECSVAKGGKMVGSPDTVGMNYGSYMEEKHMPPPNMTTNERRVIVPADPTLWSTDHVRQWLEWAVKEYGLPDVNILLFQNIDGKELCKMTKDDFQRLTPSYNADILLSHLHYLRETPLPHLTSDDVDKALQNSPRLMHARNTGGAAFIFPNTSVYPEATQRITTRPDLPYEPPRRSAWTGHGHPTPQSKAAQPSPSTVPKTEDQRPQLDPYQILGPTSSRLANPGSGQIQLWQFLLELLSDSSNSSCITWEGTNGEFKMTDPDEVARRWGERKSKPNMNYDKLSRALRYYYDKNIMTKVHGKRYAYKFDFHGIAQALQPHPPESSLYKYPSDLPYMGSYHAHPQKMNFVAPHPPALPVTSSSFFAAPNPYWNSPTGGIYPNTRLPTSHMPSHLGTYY
# Method in brief: as §1
# ELF1 = ELF1 (Homo sapiens, UniProt P32519 1-619); settings: protein: recombinant; tags: N-terminal GST; dsDNA, one strand shown
# Method in brief: as §1
# EHF = biological target: T5, EHF (Homo sapiens, UniProt Q9NZC4 1-300); settings: protein: recombinant; tags: N-terminal GST; dsDNA, one strand shown
# T5 sequence: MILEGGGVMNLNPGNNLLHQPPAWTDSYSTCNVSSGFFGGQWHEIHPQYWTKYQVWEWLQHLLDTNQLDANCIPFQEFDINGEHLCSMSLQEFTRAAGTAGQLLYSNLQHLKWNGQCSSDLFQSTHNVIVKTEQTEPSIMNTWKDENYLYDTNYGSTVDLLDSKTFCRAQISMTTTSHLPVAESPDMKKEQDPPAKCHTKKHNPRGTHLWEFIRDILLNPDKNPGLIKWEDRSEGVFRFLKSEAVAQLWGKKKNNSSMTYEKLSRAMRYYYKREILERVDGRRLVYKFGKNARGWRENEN
# Method in brief: as §1
# SPI1 = SPI1 (Homo sapiens, UniProt P17947 1-270); settings: protein: recombinant; tags: N-terminal GST; dsDNA, one strand shown
# Method in brief: as §1
# SPIB = SPIB (Homo sapiens, UniProt Q01892 1-262); settings: protein: recombinant; tags: N-terminal GST; dsDNA, one strand shown
# Method in brief: as §1
# ELK3 = biological target: T6, ELK3 (Homo sapiens, UniProt P41970 1-407); settings: protein: recombinant; tags: N-terminal GST; dsDNA, one strand shown
# T6 sequence: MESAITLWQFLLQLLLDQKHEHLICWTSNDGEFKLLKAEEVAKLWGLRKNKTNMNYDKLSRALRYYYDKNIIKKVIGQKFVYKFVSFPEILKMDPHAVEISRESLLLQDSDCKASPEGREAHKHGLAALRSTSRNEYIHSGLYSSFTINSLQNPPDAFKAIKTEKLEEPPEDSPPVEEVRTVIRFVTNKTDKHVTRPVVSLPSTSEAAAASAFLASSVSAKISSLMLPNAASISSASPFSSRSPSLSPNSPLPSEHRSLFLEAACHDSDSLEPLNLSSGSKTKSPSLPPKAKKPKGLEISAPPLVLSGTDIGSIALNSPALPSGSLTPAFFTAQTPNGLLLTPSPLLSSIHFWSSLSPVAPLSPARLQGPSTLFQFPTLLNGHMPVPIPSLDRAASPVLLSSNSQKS
# Method in brief: as §1
# FEV = biological target: T7, FEV (Homo sapiens, UniProt Q99581 1-238); settings: protein: recombinant; tags: N-terminal GST; dsDNA, one strand shown
# T7 sequence: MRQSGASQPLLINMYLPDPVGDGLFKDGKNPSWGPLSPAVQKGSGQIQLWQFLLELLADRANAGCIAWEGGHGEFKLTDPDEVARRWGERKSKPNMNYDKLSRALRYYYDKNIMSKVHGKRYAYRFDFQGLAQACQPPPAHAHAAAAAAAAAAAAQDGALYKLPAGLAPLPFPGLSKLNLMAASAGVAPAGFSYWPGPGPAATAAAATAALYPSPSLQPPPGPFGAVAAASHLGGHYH
# Method in brief: as §1
# ETV5 = ETV5 (Homo sapiens, UniProt P41161 1-510); settings: protein: recombinant; tags: N-terminal GST; dsDNA, one strand shown
# Method in brief: as §1
# HSF1 = HSF1 (Homo sapiens, UniProt Q00613 1-529); settings: protein: recombinant; tags: N-terminal GST; chain copies: 3; dsDNA, one strand shown
# Method in brief: as §1
# SPIC = biological target: T8, SPIC (Homo sapiens, UniProt Q8N5J4 1-248); settings: protein: recombinant; tags: N-terminal GST; dsDNA, one strand shown
# T8 sequence: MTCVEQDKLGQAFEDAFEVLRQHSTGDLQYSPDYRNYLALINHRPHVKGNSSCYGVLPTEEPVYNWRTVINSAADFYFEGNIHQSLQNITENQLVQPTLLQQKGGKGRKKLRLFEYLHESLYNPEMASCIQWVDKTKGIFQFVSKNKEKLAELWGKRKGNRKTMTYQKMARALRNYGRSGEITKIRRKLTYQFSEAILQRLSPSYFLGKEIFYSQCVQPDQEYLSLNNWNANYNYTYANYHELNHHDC
# Method in brief: as §1
# ELF4 = ELF4 (Homo sapiens, UniProt Q99607 1-663); settings: protein: recombinant; tags: N-terminal GST; dsDNA, one strand shown
# Method in brief: as §1
# ELK4 = biological target: T9, ELK4 (Homo sapiens, UniProt P28324-2 1-405); settings: protein: recombinant; tags: N-terminal GST; dsDNA, one strand shown
# T9 sequence: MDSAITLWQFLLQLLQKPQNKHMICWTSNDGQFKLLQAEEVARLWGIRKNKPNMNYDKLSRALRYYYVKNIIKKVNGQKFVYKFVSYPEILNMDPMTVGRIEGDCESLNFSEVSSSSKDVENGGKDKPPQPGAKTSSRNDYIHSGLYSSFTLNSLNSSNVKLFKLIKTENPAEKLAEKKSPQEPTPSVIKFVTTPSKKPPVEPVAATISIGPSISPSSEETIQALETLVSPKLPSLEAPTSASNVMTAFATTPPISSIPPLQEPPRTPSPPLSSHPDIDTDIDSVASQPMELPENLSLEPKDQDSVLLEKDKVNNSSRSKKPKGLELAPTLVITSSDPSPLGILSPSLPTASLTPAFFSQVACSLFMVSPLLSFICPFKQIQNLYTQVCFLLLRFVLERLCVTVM
# Method in brief: as §1
# ETV2 = biological target: T10, ETV2 (Homo sapiens, UniProt O00321 1-342); settings: protein: recombinant; tags: N-terminal GST; dsDNA, one strand shown
# T10 sequence: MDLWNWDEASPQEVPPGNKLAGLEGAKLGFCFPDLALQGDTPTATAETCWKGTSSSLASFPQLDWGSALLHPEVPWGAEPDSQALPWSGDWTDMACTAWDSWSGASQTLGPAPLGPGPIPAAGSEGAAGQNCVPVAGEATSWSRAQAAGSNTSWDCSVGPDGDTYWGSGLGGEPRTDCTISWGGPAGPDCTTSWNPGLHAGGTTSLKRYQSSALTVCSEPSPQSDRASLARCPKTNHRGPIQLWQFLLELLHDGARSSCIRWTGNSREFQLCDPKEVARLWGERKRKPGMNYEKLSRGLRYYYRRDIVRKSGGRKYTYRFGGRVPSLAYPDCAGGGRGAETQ
# Method in brief: as §1
# ELF3 = biological target: T11, ELF3 (Homo sapiens, UniProt P78545 1-371); settings: protein: recombinant; tags: N-terminal GST; dsDNA, one strand shown
# T11 sequence: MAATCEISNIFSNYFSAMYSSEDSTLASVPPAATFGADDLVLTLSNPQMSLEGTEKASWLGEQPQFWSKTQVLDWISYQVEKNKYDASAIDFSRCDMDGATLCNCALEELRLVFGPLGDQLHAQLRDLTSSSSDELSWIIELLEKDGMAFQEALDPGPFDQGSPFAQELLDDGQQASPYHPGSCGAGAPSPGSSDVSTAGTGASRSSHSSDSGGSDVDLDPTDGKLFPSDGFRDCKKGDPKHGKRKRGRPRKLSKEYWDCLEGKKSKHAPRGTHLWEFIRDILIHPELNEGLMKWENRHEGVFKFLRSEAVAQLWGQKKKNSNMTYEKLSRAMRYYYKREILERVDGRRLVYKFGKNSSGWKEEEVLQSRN
# Method in brief: as §1
# CRX = CRX (Homo sapiens, UniProt O43186 1-299); settings: protein: recombinant; tags: N-terminal GST; dsDNA, one strand shown
# Method in brief: as §1
# ETV1 = ETV1 (Homo sapiens, UniProt P50549 1-477); settings: protein: recombinant; tags: N-terminal GST; dsDNA, one strand shown
# Method in brief: as §1
# ETV1, sequence (P50549 whole entry): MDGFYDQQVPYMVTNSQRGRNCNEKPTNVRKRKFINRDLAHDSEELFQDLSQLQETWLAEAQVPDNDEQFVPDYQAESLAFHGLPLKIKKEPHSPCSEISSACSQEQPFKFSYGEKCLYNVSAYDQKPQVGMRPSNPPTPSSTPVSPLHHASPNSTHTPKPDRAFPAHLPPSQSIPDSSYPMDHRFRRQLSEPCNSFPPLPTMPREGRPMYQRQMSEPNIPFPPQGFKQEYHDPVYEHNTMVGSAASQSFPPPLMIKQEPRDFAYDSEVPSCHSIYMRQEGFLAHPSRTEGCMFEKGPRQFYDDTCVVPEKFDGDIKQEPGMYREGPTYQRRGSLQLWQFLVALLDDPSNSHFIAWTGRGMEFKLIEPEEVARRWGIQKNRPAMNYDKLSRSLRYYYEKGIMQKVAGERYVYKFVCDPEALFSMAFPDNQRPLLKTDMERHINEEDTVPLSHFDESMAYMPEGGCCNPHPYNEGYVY
# SPIB, sequence (Q01892 whole entry): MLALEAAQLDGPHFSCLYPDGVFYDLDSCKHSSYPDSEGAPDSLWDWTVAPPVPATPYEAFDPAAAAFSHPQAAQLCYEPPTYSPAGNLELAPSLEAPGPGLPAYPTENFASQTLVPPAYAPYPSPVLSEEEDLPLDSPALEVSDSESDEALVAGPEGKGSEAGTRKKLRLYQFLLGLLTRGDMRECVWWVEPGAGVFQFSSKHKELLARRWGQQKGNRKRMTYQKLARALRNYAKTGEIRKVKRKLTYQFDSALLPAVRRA
# ETV5, sequence (P41161 whole entry): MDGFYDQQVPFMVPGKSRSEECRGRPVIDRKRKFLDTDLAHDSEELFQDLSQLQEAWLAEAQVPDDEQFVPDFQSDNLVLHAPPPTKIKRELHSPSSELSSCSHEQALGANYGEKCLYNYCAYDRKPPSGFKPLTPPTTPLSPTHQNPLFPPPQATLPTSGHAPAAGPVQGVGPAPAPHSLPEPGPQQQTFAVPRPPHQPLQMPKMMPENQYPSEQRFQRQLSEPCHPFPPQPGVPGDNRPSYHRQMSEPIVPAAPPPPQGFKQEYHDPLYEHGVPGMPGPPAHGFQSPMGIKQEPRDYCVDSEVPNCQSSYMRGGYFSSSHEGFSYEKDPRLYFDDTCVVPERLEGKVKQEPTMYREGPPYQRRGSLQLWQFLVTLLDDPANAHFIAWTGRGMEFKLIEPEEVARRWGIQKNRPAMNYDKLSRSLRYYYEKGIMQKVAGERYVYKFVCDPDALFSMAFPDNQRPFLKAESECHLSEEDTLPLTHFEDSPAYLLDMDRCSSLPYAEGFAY
# CRX, sequence (O43186 whole entry): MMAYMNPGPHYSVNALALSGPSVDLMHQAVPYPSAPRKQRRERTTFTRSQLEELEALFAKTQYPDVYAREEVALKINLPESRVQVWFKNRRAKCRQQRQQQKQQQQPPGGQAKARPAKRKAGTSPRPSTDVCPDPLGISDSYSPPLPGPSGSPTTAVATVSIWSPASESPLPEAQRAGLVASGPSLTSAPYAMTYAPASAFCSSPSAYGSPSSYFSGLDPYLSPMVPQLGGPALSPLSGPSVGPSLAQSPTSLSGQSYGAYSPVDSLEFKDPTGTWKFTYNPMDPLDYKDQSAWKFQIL
# ELF4, sequence (Q99607 whole entry): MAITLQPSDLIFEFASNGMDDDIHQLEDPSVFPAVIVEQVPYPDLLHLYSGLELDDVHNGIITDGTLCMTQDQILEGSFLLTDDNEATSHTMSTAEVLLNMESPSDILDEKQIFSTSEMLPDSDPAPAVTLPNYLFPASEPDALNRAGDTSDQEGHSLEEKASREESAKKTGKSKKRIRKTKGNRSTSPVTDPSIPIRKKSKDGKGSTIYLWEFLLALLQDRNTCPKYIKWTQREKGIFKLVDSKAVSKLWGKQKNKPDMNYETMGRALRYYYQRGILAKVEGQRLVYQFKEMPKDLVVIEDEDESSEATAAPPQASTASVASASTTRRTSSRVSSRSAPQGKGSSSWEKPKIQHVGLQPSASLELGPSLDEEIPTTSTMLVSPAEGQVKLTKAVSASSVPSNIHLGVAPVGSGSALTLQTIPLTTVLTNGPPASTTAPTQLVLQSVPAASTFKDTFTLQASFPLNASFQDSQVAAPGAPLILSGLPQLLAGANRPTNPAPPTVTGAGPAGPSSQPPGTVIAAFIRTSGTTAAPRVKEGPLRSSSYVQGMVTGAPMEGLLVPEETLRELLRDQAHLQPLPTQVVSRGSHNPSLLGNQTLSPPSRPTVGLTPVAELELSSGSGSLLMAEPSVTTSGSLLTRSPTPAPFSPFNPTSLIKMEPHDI
# ELF1, sequence (P32519 whole entry): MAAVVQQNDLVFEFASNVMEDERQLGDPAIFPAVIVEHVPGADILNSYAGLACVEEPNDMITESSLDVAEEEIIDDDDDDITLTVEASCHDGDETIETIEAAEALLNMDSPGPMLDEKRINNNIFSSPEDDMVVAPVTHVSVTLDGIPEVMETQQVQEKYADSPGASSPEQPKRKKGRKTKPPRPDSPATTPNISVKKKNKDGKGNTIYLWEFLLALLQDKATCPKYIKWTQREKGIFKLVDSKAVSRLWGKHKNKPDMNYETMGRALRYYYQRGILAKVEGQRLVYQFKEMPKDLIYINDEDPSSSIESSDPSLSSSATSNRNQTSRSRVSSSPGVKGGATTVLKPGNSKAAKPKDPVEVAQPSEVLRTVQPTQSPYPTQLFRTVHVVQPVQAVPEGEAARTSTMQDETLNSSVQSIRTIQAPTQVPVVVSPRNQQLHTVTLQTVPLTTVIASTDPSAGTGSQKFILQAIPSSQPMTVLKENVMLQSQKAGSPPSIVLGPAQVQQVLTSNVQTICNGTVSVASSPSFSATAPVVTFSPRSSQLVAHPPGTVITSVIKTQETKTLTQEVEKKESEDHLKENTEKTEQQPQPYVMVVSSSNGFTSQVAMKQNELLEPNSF
# HSF1, sequence (Q00613 whole entry): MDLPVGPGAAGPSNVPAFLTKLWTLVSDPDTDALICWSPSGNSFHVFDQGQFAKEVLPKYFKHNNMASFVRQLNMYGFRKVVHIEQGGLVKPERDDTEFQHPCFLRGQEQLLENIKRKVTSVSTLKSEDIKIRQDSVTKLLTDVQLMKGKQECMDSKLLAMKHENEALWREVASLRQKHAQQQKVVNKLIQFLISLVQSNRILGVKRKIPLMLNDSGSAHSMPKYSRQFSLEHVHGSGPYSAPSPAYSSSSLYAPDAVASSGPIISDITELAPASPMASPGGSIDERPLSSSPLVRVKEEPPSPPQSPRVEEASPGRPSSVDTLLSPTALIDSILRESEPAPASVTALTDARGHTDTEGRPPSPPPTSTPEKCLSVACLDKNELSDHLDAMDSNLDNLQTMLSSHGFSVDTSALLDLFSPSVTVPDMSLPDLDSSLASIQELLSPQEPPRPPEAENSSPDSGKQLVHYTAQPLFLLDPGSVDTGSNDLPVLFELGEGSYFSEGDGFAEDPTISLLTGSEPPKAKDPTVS
sequence,measurement,setting,value
TAATGG,binding signal,FLI1,"1.26 fold enrichment (6-mer frequency, TF over GST control)"
same,binding signal,ELK1,"1.35 fold enrichment (6-mer frequency, TF over GST control)"
same,binding signal,GABPA,"1.24 fold enrichment (6-mer frequency, TF over GST control)"
same,binding signal,ERG,"1.22 fold enrichment (6-mer frequency, TF over GST control)"
same,binding signal,ELF1,"1.32 fold enrichment (6-mer frequency, TF over GST control)"
same,binding signal,EHF,"1.25 fold enrichment (6-mer frequency, TF over GST control)"
same,binding signal,SPI1,"1.28 fold enrichment (6-mer frequency, TF over GST control)"
same,binding signal,SPIB,"1.37 fold enrichment (6-mer frequency, TF over GST control)"
same,binding signal,ELK3,"1.31 fold enrichment (6-mer frequency, TF over GST control)"
same,binding signal,FEV,"1.25 fold enrichment (6-mer frequency, TF over GST control)"
same,binding signal,ETV5,"1.35 fold enrichment (6-mer frequency, TF over GST control)"
same,binding signal,HSF1,"1.46 fold enrichment (6-mer frequency, TF over GST control)"
same,binding signal,SPIC,"1.34 fold enrichment (6-mer frequency, TF over GST control)"
same,binding signal,ELF4,"1.3 fold enrichment (6-mer frequency, TF over GST control)"
same,binding signal,ELK4,"1.3 fold enrichment (6-mer frequency, TF over GST control)"
same,binding signal,ETV2,"1.09 fold enrichment (6-mer frequency, TF over GST control)"
same,binding signal,ELF3,"1.31 fold enrichment (6-mer frequency, TF over GST control)"
same,binding signal,CRX,"1.64 fold enrichment (6-mer frequency, TF over GST control)"
same,binding signal,ETV1,"1.45 fold enrichment (6-mer frequency, TF over GST control)"
